Experimental data taken from PubChem BioAssay (Tox21).
Values joined by “and” are separate entries in the source; they are usually repeats but may differ in a detail not shown here. Equal entries are not always repeated. Results filed as inconclusive are left out. Entries that show only a call come without a potency. A structure can be active in one record and inactive in another. Active and inactive are the calls of the source. Unless noted, the call rests on the fitted dose curve; in most records, active means well fitted curve in the direction sought with a large enough effect in the repeat runs; inconclusive means weak or mixed curves; inactive means no such curve, though single readings can be large; an effect the other way counts as inactive or inconclusive.

Tests used:
[1] = qHTS assay to test for compound auto fluorescence at 535 nm (green) in HEK293 cells (AID 720680)
[2] = qHTS assay to test for compound auto fluorescence at 460 nm (blue) in HEK293 cell free culture (AID 720681)
Summary of the method: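 Compounds were added to cell-free DMEM with 10% FBS and fluorescence read directly. The blue channel used 405 nm excitation and 460 nm emission, with triamterene as the reference fluorophore.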

[3] = qHTS assay to test for compound auto fluorescence at 535 nm (green) in HEK293 cell free culture (AID 720682)
Summary of the method: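 Fluorescein serves as the green reference fluorophore; each compound's intrinsic emission at 535 nm (excitation 485 nm) is reported as an equivalent amount of that dye, measured in serum-containing DMEM without cells.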

[4] = qHTS assay to test for compound auto fluorescence at 590 nm (red) in HepG2 cell free culture (AID 720684)
Summary of the method: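 Rose Bengal sodium served as the reference for red signal. Test compounds were dispensed into serum-containing MEM (10% FBS) without cells, and plates were read at 540/590 nm.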

[5] = qHTS assay to test for compound auto fluorescence at 460 nm (blue) in HepG2 cell free culture (AID 720685)
Summary of the method: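 Cell-free plates of MEM plus 10% FBS received 23 nL compound or DMSO vehicle; blue-channel (405/460 nm) intensity scored against triamterene as reference fluorophore.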

[6] = qHTS assay to test for compound auto fluorescence at 460 nm (blue) in HepG2 cells (AID 720687)
Summary of the method: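 HepG2 cells in MEM with 10% FBS, attached overnight at 37 C, were exposed to compound or DMSO for 1 hr at 37 C, 5% CO2. Blue fluorescence was read at 405/460 nm, with triamterene as reference fluorophore.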

[7] = qHTS assay to identify small molecule antagonists of the glucocorticoid receptor (GR) signaling pathway - cell viability counter screen (AID 720693); further: nearly all actives have a fitted effect of over 55% in size
[8] = qHTS assay for identifying genotoxic compounds that show differential cytotoxicity against isogenic chicken DT40 cell lines with known DNA damage response pathways - wild type cell line (AID 743012); further: nearly all actives have a fitted effect of over 60% in size
Summary of the method: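 Endpoint: CellTiter-Glo luminescence, 30 min RT. Cells: wild type DT40, 300/well. Exposure: compounds in DMSO, 40 h, 37 C/5% CO2, after ~0.5 h pre-incubation.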

[9] = qHTS assay for identifying genotoxic compounds that show differential cytotoxicity against isogenic chicken DT40 cell lines with known DNA damage response pathways - Rev3 mutant cell line (AID 743014); further: nearly all actives have a fitted effect of over 55% in size; further: potency means the concentration at half of the fitted maximal effect
[10] = qHTS assay for identifying genotoxic compounds that show differential cytotoxicity against isogenic chicken DT40 cell lines with known DNA damage response pathways - Rad54/Ku70 mutant cell line (AID 743015); further: nearly all actives have a fitted effect of over 60% in size; further: potency means the concentration at half of the fitted maximal effect
[11] = qHTS assay to identify small molecule antagonists of the androgen receptor (AR) signaling pathway - cell viability counter screen (AID 743033; further: nearly all actives have a fitted effect of over 45% in size; further: potency means the concentration at half of the fitted maximal effect)
[12] = qHTS assay to identify small molecule antagonists of the androgen receptor (AR) signaling pathway using the MDA cell line - cell viability counter screen (AID 743041; further: nearly all actives have a fitted effect of over 45% in size; further: potency means the concentration at half of the fitted maximal effect)
Summary of the method: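 Cytotoxicity counter screen: MDA-kb2 AR-luc cells, compound + R1881, 16 h, 37C, 0% CO2; CellTiter-Fluor added at 15.5 h, fluorescence read after 30 min.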

[13] = qHTS assay to test for compound auto fluorescence at 535 nm (green) in HepG2 cell free culture (AID 720686)
[14] = target: Glucocorticoid receptor (Homo sapiens) (UniProt P04150); test: qHTS assay to identify small molecule agonists of the glucocorticoid receptor (GR) signaling pathway (AID 720691; active means well fitted activation curve with a large enough effect in the signal ratio in the repeat runs, not every such curve was filed as active; the % refers to the signal ratio)
Glucocorticoid receptor (Homo sapiens), sequence (P04150 whole entry, looked up): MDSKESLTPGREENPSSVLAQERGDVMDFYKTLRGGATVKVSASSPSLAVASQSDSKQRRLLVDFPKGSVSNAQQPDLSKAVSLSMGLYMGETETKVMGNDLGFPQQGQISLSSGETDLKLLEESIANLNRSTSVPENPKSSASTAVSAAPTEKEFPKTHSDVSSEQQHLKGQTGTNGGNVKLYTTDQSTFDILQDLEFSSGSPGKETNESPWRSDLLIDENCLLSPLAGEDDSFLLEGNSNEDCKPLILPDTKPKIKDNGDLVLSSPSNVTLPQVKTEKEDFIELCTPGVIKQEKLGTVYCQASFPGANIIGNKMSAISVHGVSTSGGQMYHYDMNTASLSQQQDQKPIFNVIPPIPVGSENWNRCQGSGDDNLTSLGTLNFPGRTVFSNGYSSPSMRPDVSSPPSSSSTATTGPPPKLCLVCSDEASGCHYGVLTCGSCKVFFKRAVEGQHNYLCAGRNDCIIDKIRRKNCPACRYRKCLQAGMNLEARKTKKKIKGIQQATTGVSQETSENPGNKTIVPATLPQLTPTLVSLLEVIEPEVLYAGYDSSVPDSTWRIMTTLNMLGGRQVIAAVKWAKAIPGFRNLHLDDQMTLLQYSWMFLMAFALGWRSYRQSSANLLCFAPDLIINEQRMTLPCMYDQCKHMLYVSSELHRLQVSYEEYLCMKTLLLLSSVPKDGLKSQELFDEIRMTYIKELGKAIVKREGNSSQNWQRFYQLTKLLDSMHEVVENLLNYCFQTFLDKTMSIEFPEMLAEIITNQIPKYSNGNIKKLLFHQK
Summary of the method: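 Measures GR pathway activation through a GRE-beta-lactamase reporter stably integrated in HeLa cells, with 18 h compound treatment at 37 C and fluorescence detection using a FRET substrate.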

[15] = target: Glucocorticoid receptor (Homo sapiens) (UniProt P04150); test: qHTS assay to identify small molecule antagonists of the glucocorticoid receptor (GR) signaling pathway (AID 720692; active means well fitted inhibition curve with a large enough effect in the signal ratio in the repeat runs, not every such curve was filed as active; the % refers to the signal ratio)
Summary of the method: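 Tox21 10K library screened in concentration-response for blockade of dexamethasone (5 nM final)-induced GRE-bla reporter activity in HeLa cells; 18 h treatment, fluorescence read.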

[16] = target: Androgen receptor (Homo sapiens) (UniProt P10275); test: qHTS assay to identify small molecule antagonists of the androgen receptor (AR) signaling pathway (AID 743035; active means well fitted inhibition curve with a large enough effect in the signal ratio in the repeat runs, not every such curve was filed as active; the % refers to the signal ratio)
Androgen receptor (Homo sapiens), sequence (P10275 whole entry, looked up): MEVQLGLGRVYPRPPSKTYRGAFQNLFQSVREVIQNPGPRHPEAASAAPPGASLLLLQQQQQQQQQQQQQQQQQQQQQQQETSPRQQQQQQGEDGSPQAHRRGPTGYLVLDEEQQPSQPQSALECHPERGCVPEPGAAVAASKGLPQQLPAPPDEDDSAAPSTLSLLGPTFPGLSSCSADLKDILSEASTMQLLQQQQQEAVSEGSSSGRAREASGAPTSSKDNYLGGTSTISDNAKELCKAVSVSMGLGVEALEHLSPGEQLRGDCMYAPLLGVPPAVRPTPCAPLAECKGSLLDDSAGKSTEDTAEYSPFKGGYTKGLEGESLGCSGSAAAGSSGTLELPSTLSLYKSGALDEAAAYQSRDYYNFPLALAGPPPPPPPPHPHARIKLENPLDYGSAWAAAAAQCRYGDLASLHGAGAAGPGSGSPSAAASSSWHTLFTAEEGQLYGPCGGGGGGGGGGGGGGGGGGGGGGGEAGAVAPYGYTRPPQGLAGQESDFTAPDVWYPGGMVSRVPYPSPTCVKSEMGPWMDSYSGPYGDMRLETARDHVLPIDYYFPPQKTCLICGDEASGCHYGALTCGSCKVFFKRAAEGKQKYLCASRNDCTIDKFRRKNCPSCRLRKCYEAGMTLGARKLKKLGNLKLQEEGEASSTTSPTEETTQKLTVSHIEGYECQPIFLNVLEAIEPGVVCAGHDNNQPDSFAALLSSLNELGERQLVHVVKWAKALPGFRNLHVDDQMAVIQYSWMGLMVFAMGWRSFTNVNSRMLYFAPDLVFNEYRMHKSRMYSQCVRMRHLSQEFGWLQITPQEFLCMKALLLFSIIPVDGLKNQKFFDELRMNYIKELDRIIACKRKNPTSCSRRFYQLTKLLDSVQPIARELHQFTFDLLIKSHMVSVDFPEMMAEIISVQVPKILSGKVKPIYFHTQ
Summary of the method: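 R1881 agonist challenge of a HEK293 UAS-beta-lactamase AR reporter line in the presence of compound (16 h, 37C); signal taken as FRET fluorescence after 2 h with LiveBLAzer B/G substrate at room temperature.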

[17] = target: Androgen receptor (Homo sapiens) (UniProt P10275); test: qHTS assay to identify small molecule agonists of the androgen receptor (AR) signaling pathway (AID 743036; active means well fitted activation curve with a large enough effect in the signal ratio in the repeat runs, with a control signal flat, not every such curve was filed as active; the % refers to the signal ratio)
Summary of the method: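 Fluorescence from a beta-lactamase FRET substrate served as read-out in AR-UAS-bla GripTite HEK293 cells. Cells were treated with DMSO-dissolved compounds for 16 h at 37C, then with LiveBLAzer B/G substrate for 2 h at room temperature.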

[18] = target: Androgen receptor (Homo sapiens) (UniProt P10275); test: qHTS assay to identify small molecule agonists of the androgen receptor (AR) signaling pathway using the MDA cell line (AID 743040; further: nearly all actives have a fitted effect of over 20% in size); conditions: MDA-kb2 AR-luc cells, MMTV luciferase, 16 h, stronger effect = higher value
Summary of the method: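 Luciferase read-out, ONE-Glo, 30 min RT. Cells: MDA-kb2 AR-luc, MMTV promoter with AR and GR response elements. Compound exposure 16 h, 37C, 0% CO2, after 5 h pre-incubation. qHTS agonist mode.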

[19] = target: Androgen receptor (Homo sapiens) (UniProt P10275); test: qHTS assay to identify small molecule antagonists of the androgen receptor (AR) signaling pathway using the MDA cell line (AID 743042; further: nearly all actives have a fitted effect of over 55% in size)
Summary of the method: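 MDA-kb2 breast carcinoma cells carrying MMTV-luciferase (AR/GR responsive) were co-treated with compounds and the agonist R1881 for 16 h at 37C. Inhibition read as ONE-Glo luminescence; CellTiter-Fluor fluorescence measured in parallel for cytotoxicity.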

Row | Structure (SMILES) | outcome [1] | Potency [2] | outcome [3] | outcome [4] | Potency [5] | Potency [6] | Potency [7] | Potency [8] | Potency [9] | Potency [10] | Potency [11] | Potency [12] | outcome [13] | outcome [14] | Potency [15] | Potency [16] | Potency [17] | activity change ([18]; at 70.3 µM (top of the series)) | activity change ([18]; at 95 µM (top of the series)) | Potency [19]
1 | CCc1cccc(O)c1 | inactive | inactive | inactive | inactive | inactive | inactive | inactive | inactive | inactive | inactive | inactive | inactive |  |  |  |  |  |  |  | 
2 | COCN(COC)c1nc(N(COC)COC)nc(N(COC)COC)n1 | inactive | inactive | inactive | inactive |  | inactive | inactive | inactive | inactive | inactive | inactive | inactive | inactive | inactive |  |  |  |  |  | 
3 | CCCCC(=O)O | inactive | inactive | inactive | inactive |  | inactive | inactive | inactive | inactive | inactive | inactive | inactive | inactive | inactive | inactive |  |  |  |  | 
4 | CO[Si](CCCNCCN)(OC)OC | inactive | inactive | inactive | inactive | inactive | inactive | inactive |  | inactive | inactive | inactive | inactive | inactive |  |  | inactive | inactive | -2.52% (inactive) | 0.325% (inactive) | inactive
5 | C=CC(=O)NCOCCCC | inactive | inactive | inactive | inactive | inactive | inactive | inactive | inactive | inactive | inactive | inactive | inactive | inactive | inactive |  |  |  |  |  | 
6 | COC(=O)CCCCC(=O)OC | inactive | inactive | inactive | inactive | inactive | inactive | inactive | inactive | inactive | inactive | inactive | inactive | inactive | inactive |  |  |  |  |  | 
7 | CCN(CC)CCNC(=O)c1ccc(N)cc1 | inactive | inactive | inactive | inactive | inactive | inactive | inactive |  | inactive | inactive | inactive | inactive |  |  |  |  |  |  |  | 
8 | NC(=O)NC(N)=O | inactive | inactive | inactive | inactive | inactive | inactive | inactive |  | inactive | inactive | inactive | inactive | inactive |  |  |  |  |  |  | 
9 | c1cnc2c(c1)ccc1cccnc12 | inactive | inactive | inactive | inactive | inactive | inactive | inactive |  | 1.38 µM (active) and 1.22 µM (active) and 2.43 µM (active) | 1.38 µM (active) and 686 nM (active) and 1.54 µM (active) | 4.9 µM (active) | 49 µM (active) and 30.6 µM (active) | inactive |  |  |  |  |  |  | 
10 | OCC(CO)(CO)CO | inactive | inactive | inactive | inactive | inactive | inactive | inactive |  | inactive | inactive | inactive | inactive |  |  |  |  |  |  |  | 
11 | CC1(C)C(=O)N(Cl)C(=O)N1Cl | inactive | inactive | inactive | inactive | inactive | inactive | inactive |  | inactive | inactive | inactive | inactive |  | inactive | inactive |  |  |  |  | 
12 | OC[C@H]1O[C@@H](Oc2ccc(O)cc2)[C@H](O)[C@@H](O)[C@@H]1O | inactive | inactive | inactive | inactive | inactive | inactive | inactive | inactive | inactive and 30.6 µM (active) | inactive | inactive | inactive | inactive |  |  |  |  |  |  | 
13 | C=C(CC(=O)O)C(=O)O | inactive | inactive | inactive | inactive | inactive | inactive | inactive | inactive | inactive | inactive | inactive | inactive | inactive | inactive |  |  |  |  |  | 
14 | CCCCCC(C)=O | inactive | inactive | inactive | inactive | inactive | inactive | inactive | inactive | inactive | inactive | inactive | inactive |  | inactive | inactive |  |  |  |  | 
15 | O=C1CCCCCCCCCCC1 | inactive | inactive | inactive | inactive | inactive | inactive | inactive |  | inactive | inactive | inactive | inactive | inactive | inactive |  |  |  |  |  | 
16 | CC(C)(CO)CO | inactive | inactive | inactive | inactive | inactive | inactive | inactive | inactive | inactive | inactive | inactive | inactive | inactive | inactive |  | inactive | inactive | 0.0392% (inactive) and -0.381% (inactive) |  | inactive
17 | Cc1nnc(NS(=O)(=O)c2ccc(N)cc2)s1 | inactive | inactive | inactive | inactive |  | inactive | inactive | inactive | inactive | inactive | inactive | inactive | inactive |  |  | inactive | inactive | 6.45% (inactive) and 3.21% (inactive) |  | inactive
